Some test systems named below: SK-MEL-2 melanoma; EKVX NSCLC; SN12C renal; UO-31 renal; TK-10 renal; ACHN renal; CAKI-1 renal; A498 renal; CCRF-CEM leukemia; MOLT-4 leukemia; SR leukemia; RPMI-8226 leukemia; OVCAR-8 ovarian; OVCAR-5 ovarian; SK-OV-3 ovarian; IGROV1 ovarian; OVCAR-3 ovarian; HS 578T breast; NCI/ADR-RES ovarian; OVCAR-4 ovarian.
What all share (assay): NCI-60 one-dose screen, 48 h (100 = growth as untreated, 0 = no growth, -100 = all killed)
Details in all cases: 10 µM unless noted

Data on eight compounds can be found in PubChem BioAssay (NCI).

Compounds without any hit were thinned out: in the full panel of roughly 83,000, 20% have a hit.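 Note: values are percent growth. 100 is the growth of untreated cells, values between 100 and 0 indicate rising inhibition; between -100 and 0 indicates cell death.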 A number with no mark means an inactive call. Active and inactive are the calls of the source. How the source made its calls: active means growth percent below 10; inactive means the rest.

`Oc1c(CN2CCCC2)cc(CSCc2ccccc2)c2cccnc12`: the growth in the assay on SK-MEL-2 melanoma is 11.3%; with EKVX NSCLC it was 37%; in the assay on SN12C renal, 17.6%; with UO-31 renal it was -18% (active); in the assay with TK-10 renal, 22.4%; with ACHN renal, 5.28% (active). Besides, the growth in the assay on CAKI-1 renal was 7.37% (active); with A498 renal, 9.44% (active); in the assay with CCRF-CEM leukemia, -14.9% (active); in the assay with MOLT-4 leukemia, -14.4% (active); with SR leukemia, -7.76% (active); in the assay with RPMI-8226 leukemia, 7.56% (active). Also, the growth is 7.91% (active) with OVCAR-8 ovarian; 41.8% in the assay on OVCAR-5 ovarian; -15.6% (active) with SK-OV-3 ovarian; -3.98% (active) in the assay on IGROV1 ovarian; 5.77% (active) in the assay with OVCAR-3 ovarian; 64.5% in the assay on HS 578T breast. The growth in the assay with NCI/ADR-RES ovarian was -46.4% (active).

As for `CC1=C(C(=O)Nc2nc(-c3ccc(Cl)cc3)cs2)[C@H](c2ccc(O)cc2)NC(=O)N1`, the growth with SK-MEL-2 melanoma was 106%; in the assay on EKVX NSCLC it was 94.1%; with SN12C renal, 107%; with UO-31 renal it was 78.3%; in the assay on TK-10 renal, 103%; in the assay with ACHN renal, 105%. Further, the growth is 91% in the assay with CAKI-1 renal; 99.4% in the assay with A498 renal; 116% in the assay on CCRF-CEM leukemia; 94.2% in the assay with MOLT-4 leukemia; 113% in the assay on SR leukemia; 109% in the assay on RPMI-8226 leukemia. Moreover, the growth in the assay on OVCAR-5 ovarian was 106%; with OVCAR-4 ovarian, 98.6%; in the assay with SK-OV-3 ovarian, 111%; in the assay with IGROV1 ovarian, 97.8%; with OVCAR-3 ovarian it was 95.8%; in the assay on HS 578T breast, 106%. Moreover, in the assay on NCI/ADR-RES ovarian, the growth was 101%.

For the compound `CC(C)CCN(CCC(C)C)CC(O)c1cc2c(c3ccccc13)CCCC2` (configuration not stated), the growth in the assay with SK-MEL-2 melanoma was 76.4%; in the assay on EKVX NSCLC it was 73%; in the assay on SN12C renal, 68.6%; with UO-31 renal, 48.7%; in the assay on TK-10 renal, 102%; in the assay with ACHN renal, 52.4%. In addition, the growth was 77.2% with CAKI-1 renal; 52.5% in the assay on A498 renal; 65.6% in the assay with CCRF-CEM leukemia; 55.6% in the assay on MOLT-4 leukemia; 11.8% in the assay on SR leukemia; 49.3% in the assay on RPMI-8226 leukemia. Also, the growth was 71.5% in the assay on OVCAR-5 ovarian; 78.2% in the assay on OVCAR-4 ovarian; 76.8% in the assay with SK-OV-3 ovarian; 64.2% with IGROV1 ovarian; 85% in the assay with OVCAR-3 ovarian; 80.6% with HS 578T breast. For the same compound, the growth in the assay with NCI/ADR-RES ovarian is 71.8%.

Take `CN1CCN(C(=S)SCCCCOc2cc(=O)oc3ccccc23)CC1`: the growth with SK-MEL-2 melanoma was 73.9%; in the assay with EKVX NSCLC, 88.1%; in the assay with SN12C renal, 88.5%; in the assay on UO-31 renal it was 72.3%; in the assay with TK-10 renal it was 93.3%; in the assay on ACHN renal it was 92.9%. In addition, the growth in the assay on CAKI-1 renal is 93.7%; with A498 renal it was 74.7%; with CCRF-CEM leukemia, 72.5%; with MOLT-4 leukemia it was 73.2%; in the assay on SR leukemia, 67.4%; with RPMI-8226 leukemia, 64.8%. The growth with OVCAR-5 ovarian is 101%; in the assay with OVCAR-4 ovarian, 72.4%; in the assay with SK-OV-3 ovarian, 99.5%; with IGROV1 ovarian, 102%; in the assay with OVCAR-3 ovarian, 95.8%; with HS 578T breast it was 96.2%. Also, the growth in the assay with NCI/ADR-RES ovarian was 76.2%.

For `CC(=O)ON1CCCC(P(=O)(OCCSC(=O)C(C)(C)C)OCCSC(=O)C(C)(C)C)C1=O` (configuration not stated), the growth in the assay with SK-MEL-2 melanoma is 50.6%; with EKVX NSCLC it was 22.8%; with SN12C renal, 3.59% (active); with UO-31 renal it was -0.776% (active); with TK-10 renal, 27.2%; in the assay on ACHN renal it was 20.1%. Also, the growth with CAKI-1 renal was 24%; in the assay on A498 renal, -8.82% (active); with CCRF-CEM leukemia, -6.31% (active); in the assay on MOLT-4 leukemia, 15.5%; in the assay on SR leukemia, 6.15% (active); in the assay on RPMI-8226 leukemia it was -17.3% (active). The growth in the assay on OVCAR-5 ovarian was 89.2%; with OVCAR-4 ovarian, 29.7%; in the assay on SK-OV-3 ovarian, 38.6%; in the assay on IGROV1 ovarian it was 16.3%; in the assay on OVCAR-3 ovarian, 10.4%; with HS 578T breast it was 19.6%. In addition, the growth in the assay with NCI/ADR-RES ovarian is 13.2%.

Regarding `COc1cc(Cl)c(C)cc1NC(=O)c1cc2ccccc2cc1O`, the growth with SK-MEL-2 melanoma is -33.1% (active); with EKVX NSCLC, 0.938% (active); in the assay on SN12C renal it was 8.39% (active); in the assay with UO-31 renal, 0.513% (active); in the assay on TK-10 renal it was 6.75% (active); in the assay on ACHN renal, 4.34% (active). The growth is -12.7% (active) in the assay on CAKI-1 renal; -9.59% (active) in the assay on A498 renal; 7.39% (active) in the assay on CCRF-CEM leukemia; 17.5% in the assay with MOLT-4 leukemia; 8.6% (active) in the assay with SR leukemia; 7.23% (active) with RPMI-8226 leukemia. Also, the growth was 11.9% in the assay with OVCAR-8 ovarian; 20% with OVCAR-5 ovarian; 14.8% in the assay on SK-OV-3 ovarian; 11.9% in the assay on IGROV1 ovarian; 6.37% (active) with OVCAR-3 ovarian; 23.8% in the assay on HS 578T breast. Further, the growth in the assay with NCI/ADR-RES ovarian is 0.336% (active).

Turning to `COC(=O)c1cc(Br)ccc1O`, the growth was 101% in the assay with SK-MEL-2 melanoma; 113% in the assay on EKVX NSCLC; 99.5% in the assay with SN12C renal; 95.1% with UO-31 renal; 95.5% in the assay with TK-10 renal; 99.5% in the assay on ACHN renal. The growth in the assay with CAKI-1 renal is 101%; in the assay on A498 renal, 101%; with CCRF-CEM leukemia, 98.6%; in the assay on MOLT-4 leukemia, 103%; with SR leukemia it was 89.2%; in the assay with RPMI-8226 leukemia, 94.5%. Besides, the growth in the assay on OVCAR-5 ovarian was 100%; in the assay on OVCAR-4 ovarian it was 110%; with SK-OV-3 ovarian, 108%; in the assay with IGROV1 ovarian, 110%; in the assay on OVCAR-3 ovarian, 117%; with HS 578T breast it was 117%. The growth with NCI/ADR-RES ovarian is 107%.

Regarding `COc1cc(-c2nc3sccn3c2-c2ccnc(NCCNS(=O)(=O)c3ccc(Cl)cc3)n2)ccc1F`, the growth is 12.6% with SK-MEL-2 melanoma; 48.8% in the assay with EKVX NSCLC; 37.4% in the assay on SN12C renal; 6.85% (active) with UO-31 renal; 55.1% in the assay on TK-10 renal; 20.4% in the assay on ACHN renal. The growth was 19.6% in the assay with CAKI-1 renal; 52.8% in the assay with A498 renal; 6.78% (active) with CCRF-CEM leukemia; -3.87% (active) in the assay with MOLT-4 leukemia; 34.5% in the assay with SR leukemia; -18.9% (active) with RPMI-8226 leukemia. The growth was 12.3% in the assay with OVCAR-8 ovarian; 112% in the assay with OVCAR-5 ovarian; 54.4% in the assay on SK-OV-3 ovarian; 41.8% in the assay with IGROV1 ovarian; 43.1% with OVCAR-3 ovarian; 49.5% in the assay on HS 578T breast. Further, the growth with NCI/ADR-RES ovarian was 13.7%.
